In ChEMBL document CHEMBL3988442, “University of Dundee, Small-Polar-MMV Screening Library” (2021):
Among all 53,000 compounds or so, about 900 (1.7%) showed an effect of 50% or more. The list comes from a sample in which strong results are over-represented; it also holds similar structures and randomly drawn compounds.

Each compound was assayed on Mycobacterium tuberculosis (assay: Cornell - Phenotypic assay to identify agents that inhibit growth of Mycobacterium tuberculosis). Details: 10 mM as filed; unlikely as a test dose.
Type: functional
Design: scale not given: direction of the effect not stated beside the values

Compared with `Cc1ccccc1C(=O)N1C[C@@H](O)[C@H](N2CCOCC2)C1`, `Cc1ccccc1C(=O)N1CC[C@H](O)[C@@H](N2CCOCC2)CC1` is lower in “Percent Effect” value: 51.24% for the first, 45.8% for the second.

First: CC(=O)N1CCN([C@@H]2CN(C(=O)c3ccccc3C)C[C@H]2O)CC1
Second: Cc1cc2n(n1)CC(CNC1CCN(Cc3ccccc3C)CC1)CN2 (stereo unspecified)
The “Percent Effect” value of the first is lower: -3.259% for the first, 1.638% for the second.

Going from `CCN(CC)S(=O)(=O)N1CC[C@H](c2ccccc2)[C@@H]2[C@H]1CCCCN2C` to `N#Cc1cccc(S(=O)(=O)N2CCCCC2C(N)=O)c1` (stereo unspecified), the “Percent Effect” value rises from 1.905% to 15.32%.

Compared with `COc1cccc2ncn(C(C)Cn3cccn3)c(=O)c12` (stereo unspecified), `CNc1ccnc(NCC(=O)Nc2cc(C)ccc2OC)n1` is higher in “Percent Effect” value: -18.84% for the first, -15.75% for the second.

Compared with `COCc1cccc(NCc2cccnc2)c1`, `CCSCc1cccc(NCc2cccnc2)c1` is higher in “Percent Effect” value: -54.85% for the first, 73.99% for the second.

Compared with `CCSc1cccc(NCc2cccnc2)c1`, `Cn1c(Cn2cccn2)nnc1C1CCN(Cc2cccnc2)CC1` is lower in “Percent Effect” value: 12.75% for the first, -9.114% for the second.

Compared with `CO[C@@H]1CCC[C@@H](NC(=O)CCCn2cncn2)[C@H]1O`, `O=S(=O)(NCCCn1cncn1)c1ccc2c(c1)OCCO2` is lower in “Percent Effect” value: 5.133% for the first, -20.65% for the second.

Compared with `COc1ccc(C2CN(c3ncccn3)CCN2C(C)=O)cc1` (stereo unspecified), `CC(=O)N1CCC(c2nccnc2-c2ccc(C(=O)O)cc2)CC1` is higher in “Percent Effect” value: -24.16% for the first, -19.35% for the second.

Compared with `CCc1ccc2c(C3CN(CC4CCC4)C3)ncn2c1.O=C(O)C(F)(F)F`, `CCc1ccc2c(C3CN(C(C)=O)C3)ncn2c1` is lower in “Percent Effect” value: 77.11% for the first, 27.54% for the second.

Going from `CCc1ccc2c(C3CN(S(C)(=O)=O)C3)ncn2c1` to `CS(=O)(=O)N1Cc2ccnn2CC(C(=O)NCc2cccnc2)C1.O=C(O)C(F)(F)F.O=C(O)C(F)(F)F` (stereo unspecified), the “Percent Effect” value falls from 13.01% to -34.93%.

First: Cc1csc(C2(NCc3csc(C4CC4)n3)CCCC2)n1
Second: CCc1cc(C(=O)N2CCC3(CCCN(CC4CC4)C3=O)C2)cs1 (stereo unspecified)
The “Percent Effect” value of the first is higher: 19.76% for the first, 1.27% for the second.

Compared with `Cc1ccccc1CS(=O)(=O)c1nnc(C(C)NC(=O)OC(C)(C)C)o1` (stereo unspecified), `CC(NC(=O)OC(C)(C)C)c1nnc(S(=O)(=O)Cc2ccccc2Cl)o1` (stereo unspecified) is higher in “Percent Effect” value: 104.2% for the first, 105.8% for the second.

Going from `Cl.N[C@@H](Cc1ccccc1)c1nnc(S(=O)(=O)Cc2ccc(Cl)cc2)o1` to `N[C@@H](Cc1ccccc1)c1nnc(S(=O)(=O)Cc2ccccc2)o1`, the “Percent Effect” value falls from -9.825% to -19.29%.

First: CCC(C)NC(=O)CS(=O)(=O)Cc1ccccc1Cl (stereo unspecified)
Second: Oc1ccc(Cl)cc1CNCc1ccccc1Cl
The “Percent Effect” value of the first is lower: 2.34% for the first, 26.21% for the second.

Going from `Cc1noc(C(C)NC(=O)[C@@H](C)NC(=O)OC(C)(C)C)n1` (stereo partly specified) to `CC(NC(=O)OC(C)(C)C)c1nnc(S(=O)(=O)Cc2ccc(Cl)cc2)o1` (stereo unspecified), the “Percent Effect” value rises from 27% to 103.3%.

Going from `Cc1cccc(CS(=O)(=O)c2nnc([C@@H](N)Cc3ccccc3)o2)c1.Cl` to `C[C@H](NC(=O)OC(C)(C)C)c1nnc(S(=O)(=O)Cc2cccc(F)c2)o1`, the “Percent Effect” value falls from -11.8% to -26.24%.

First: CCCOc1cc(F)ccc1NC(=O)NCc1noc(C)n1
Second: COCCc1noc(C2CCN(C(=O)Nc3cccs3)CC2)n1
The “Percent Effect” value of the first is lower: 7.548% for the first, 17.42% for the second.

Going from `Cc1cn2c(n1)CCC(NC(=O)c1oc(Br)cc1C)C2` (stereo unspecified) to `O=C(Nc1cccs1)N1CC(c2nc(C3CC3)no2)C1`, the “Percent Effect” value rises from -43.16% to 107.8%.

First: CC(C)NC(=O)N1CCC[C@H]1C(=O)NCCCc1cccc(F)c1
Second: COCC1CCCN(C(=O)c2ccc(NC(=O)CC(C)C)c(C)c2)C1 (stereo unspecified)
The “Percent Effect” value of the first is lower: -6.686% for the first, -1.652% for the second.

Compared with `Cc1c[nH]nc1C1CCCN1Cc1ccncc1` (stereo unspecified), `Cc1nn(C)c2c(NCc3ccncc3)nc(C3CC3)nc12` is lower in “Percent Effect” value: 14.55% for the first, -8.977% for the second.

Compared with `CCn1cc(-c2cc(C(F)(F)F)nc(NC3CCCC3)n2)c(C)n1`, `Cc1nn(C)cc1-c1cc(C(F)(F)F)nc(NC2CCCCC2)n1` is lower in “Percent Effect” value: 101.8% for the first, 22.2% for the second.

Going from `Cc1nn(C)cc1-c1cc(C(F)(F)F)nc(NC2CCN(C)CC2)n1` to `COCCN1CCC(c2cncc(N(C)C)n2)CC1`, the “Percent Effect” value falls from 11.83% to -17.24%.

First: COCC(=O)N1CCCC(c2nc(N)ncc2-c2cccc(F)c2)C1 (stereo unspecified)
Second: Fc1ccccc1-c1cccc(C2CCCN(C3CCOCC3)C2)n1 (stereo unspecified)
The “Percent Effect” value of the first is lower: 3.898% for the first, 36.89% for the second.

Going from `Cc1c(CN2CCOCC2)c(O)n(CCc2ccccc2)c(=O)c1C#N` to `Cc1c(CN2CCOCC2)c(O)n(CCO)c(=O)c1C#N`, the “Percent Effect” value falls from 66.79% to -84.89%.

First: Cc1c(CN2CCCCC2)c(O)n(CCO)c(=O)c1C#N
Second: O=C(c1ccno1)N1CCn2cc(CN3CCCCC3)nc2C1
The “Percent Effect” value of the first is higher: 38.65% for the first, 6.548% for the second.

Compared with `O=C(CNc1cc2c(cc1Cl)OCCCO2)NCc1ccc(F)cc1`, `COc1ccc(CNC(=O)CNc2cc3c(cc2Cl)OCCCO3)cc1` is higher in “Percent Effect” value: -2.409% for the first, 53.68% for the second.

Going from `COc1ccc(CNC(=O)CNc2cc3c(cc2Cl)OCCO3)cc1` to `COc1ccc(OCc2cc(C(=O)N3CCOCC3)n[nH]2)c(Cl)c1`, the “Percent Effect” value rises from -25.81% to 19.45%.

Going from `c1ccc(Cn2cccn2)c(CNCC2CNc3ccnn3C2)c1` (stereo unspecified) to `Cc1ccccc1CN1CCC(NCC2CNc3ccnn3C2)CC1` (stereo unspecified), the “Percent Effect” value rises from -42.61% to 54.71%.

Going from `CCC(C)NC(=O)NCc1cc2n(n1)CCCN(C1CCCCC1)C2` (stereo unspecified) to `O=C(C1CCC1)N1CCCn2nc(CNc3ncccn3)cc2C1`, the “Percent Effect” value rises from -10.73% to 5.205%.

First: CN(C)C1COC2(CCN(Cc3ccncc3)CC2)C1 (stereo unspecified)
Second: Cc1ccccc1CN1CCOC(c2nccc(CN(C)C)n2)C1 (stereo unspecified)
The “Percent Effect” value of the first is higher: 9.126% for the first, -48.65% for the second.

Going from `CC(=O)N(Cc1noc(C2CC2)n1)C1CCN(CC2CCOCC2)C1` (stereo unspecified) to `O=C(O)C(F)(F)F.O=C([C@H]1CC[C@@H]2[C@@H](CCN2C2CCOCC2)O1)N1CCOCC1`, the “Percent Effect” value rises from -29.12% to 0.461%.

First: COc1ccc(OCc2cc(C(=O)N3CCSCC3)n[nH]2)c(Cl)c1
Second: COc1ccc(OCc2cc(C(=O)N3CCC(O)CC3)n[nH]2)c(Cl)c1
The “Percent Effect” value of the first is higher: 54.8% for the first, 6.579% for the second.

Going from `COc1ccc(OCc2cc(C(=O)N3C[C@@H](C)O[C@@H](C)C3)n[nH]2)c(Cl)c1` to `COc1ccc(OCc2cc(C(=O)N3CC=CC3)n[nH]2)c(Cl)c1`, the “Percent Effect” value rises from 4.963% to 40.41%.

First: COc1ccc(OCc2cc(C(=O)N3CCCCO3)n[nH]2)c(Cl)c1
Second: COc1nn(C)c2c1CCCN(C(=O)c1cc[nH]n1)C2
The “Percent Effect” value of the first is higher: 106.4% for the first, 12.29% for the second.

Compared with `CC(C(=O)N1CCOCC1)N1CCN(Cc2nccn2C)CC1` (stereo unspecified), `CC(C)n1nccc1NC(=O)CN1CCc2sccc2C1` is higher in “Percent Effect” value: -9.72% for the first, 2.695% for the second.

First: O=C(Cc1cccnc1)N1CCCC(n2cncn2)C1 (stereo unspecified)
Second: O=C(O)C(F)(F)F.O=C1CC2(CCN(Cc3ccccn3)C2)CN1c1cncnc1 (stereo unspecified)
The “Percent Effect” value of the first is lower: -17.88% for the first, 17.37% for the second.

Compared with `CCN(CC(C)C#N)C(=O)CNc1cc(Cl)ccc1C(N)=O` (stereo unspecified), `CCCC(C#N)NC(=O)c1cc(Br)c2c(c1)OCCO2` (stereo unspecified) is higher in “Percent Effect” value: -0.05585% for the first, 14.39% for the second.

First: CCN(Cc1cccc(C)c1)Cn1nc(C)c2c(C)onc2c1=O
Second: CCc1ccc(CN(CCCn2ccnc2)Cc2ccc(C)s2)o1.O=C(O)CC(O)(CC(=O)O)C(=O)O
The “Percent Effect” value of the first is lower: -12.96% for the first, 67.99% for the second.

Going from `COc1ccccc1C1CCN(C(=O)CN2C(=O)OC(C)(C)C2=O)CC1` to `CC1(C)OC(=O)N(CC(=O)N2CCC(c3ccccc3Cl)C2)C1=O` (stereo unspecified), the “Percent Effect” value falls from 53.49% to 25.58%.

Going from `CC1(C)OC(=O)N(CC(=O)N2CCC(c3ccccc3F)C2)C1=O` (stereo unspecified) to `O=C(Nc1c(F)cccc1F)N1CC(c2nc(C3CC3)no2)C1`, the “Percent Effect” value falls from 22.76% to 10.47%.

First: Oc1ccc(Cl)cc1CNCc1cccc(C(F)(F)F)c1
Second: Oc1ccc(Cl)cc1CNCc1ccccc1C(F)(F)F
The “Percent Effect” value of the first is higher: 70.21% for the first, 6.779% for the second.

Going from `CCc1nnc(NC(=O)c2c3c(nn2C2CCS(=O)(=O)C2)CCC3)s1` (stereo unspecified) to `Cn1nccc1NC(=O)CN1CCc2sccc2C1`, the “Percent Effect” value rises from -18.44% to -1.554%.

Compared with `CNC(=O)NCC1CCC2(CCN(C(=O)c3ccccc3)CC2)CO1` (stereo unspecified), `O=C(O)C(F)(F)F.O=C(O)C(F)(F)F.O=C(c1cccnc1)N1CCC[C@]2(C[C@H](Oc3ncccc3F)CO2)C1` is lower in “Percent Effect” value: 2.943% for the first, -30.18% for the second.

Compared with `O=C(CN1CCc2sccc2C1)Nc1ccnc2ccnn12`, `Nc1nccc(C2CN(Cc3ccc(-c4ccccc4C(=O)O)o3)C2)n1` is lower in “Percent Effect” value: 105.2% for the first, 40.18% for the second.

First: O=C(O)c1ccccc1-c1ccc(CN2CC(c3ccncn3)C2)o1
Second: Cc1nccc(C2CN(Cc3ccc(-c4ccccc4C(=O)O)o3)C2)n1
The “Percent Effect” value of the first is higher: 60.18% for the first, 19.38% for the second.

Compared with `Cc1ccc(CN(CCCn2ccnc2)Cc2ccccc2O)s1.O=C(O)CC(O)(CC(=O)O)C(=O)O`, `Cc1ccc(CN(CCCn2ccnc2)Cc2cccs2)s1.O=C(O)CC(O)(CC(=O)O)C(=O)O` is higher in “Percent Effect” value: -13.23% for the first, 40.45% for the second.

First: Cc1cnc(CCNC(=O)NCCc2ccc(O)cc2)s1
Second: CCc1ccc(C(COC)NC(=O)c2ccsc2)o1 (stereo unspecified)
The “Percent Effect” value of the first is lower: 16.98% for the first, 37.56% for the second.

First: c1cc2n(n1)CC(CNCc1ccc(OC3CCCCC3)nc1)CN2 (stereo unspecified)
Second: c1cc2n(n1)CC(CNCc1ccc(OC3CCCC3)nc1)CN2 (stereo unspecified)
The “Percent Effect” value of the first is higher: 102.7% for the first, -62.66% for the second.

Compared with `c1cc(CNCC2CNc3ccnn3C2)cc(OC2CCCCC2)n1` (stereo unspecified), `Cc1nc(C2CCCNC2)cc(N(C)CCc2ccccc2)n1` (stereo unspecified) is higher in “Percent Effect” value: -14.29% for the first, 0.6184% for the second.

First: CN(Cc1cc2cc(F)ccc2[nH]1)c1cc(C2CCCNC2)ncn1 (stereo unspecified)
Second: Cc1c(CN(C)c2cc(C3CCCNC3)ncn2)[nH]c2ccccc12 (stereo unspecified)
The “Percent Effect” value of the first is lower: 13.11% for the first, 61.5% for the second.

In the case of `CN1C(=O)CCc2cc(NS(=O)(=O)Cc3cccc(F)c3)ccc21`, the “Percent Effect” value is reported as 1.464%.
